Results filed as inconclusive are left out. Entries that show only a call come without a potency. Activity calls are given as the source filed them. Calls come from the whole dose curve; as a rule, active = well fitted cell-killing curve with a large enough effect in the repeat runs; inconclusive = weak or mixed curves, or effect the other way; inactive = flat fitted curve, though single readings scatter.
Assay: qHTS assay to identify small molecule agonists of the estrogen receptor beta (ER-beta) signaling pathway - cell viability counter screen (AID 1259380); note: nearly all actives have a fitted effect of over 30% in size
Conditions: ER-beta-bla HEK293T viability, CellTiter-Glo luminescence, 16 h; series mostly up to 92.4 µM
Excerpt: National Center for Advancing Translational Sciences [NCATS]
NIH Chemical Genomics Center [NCGC]
U.S. Environmental Protection Agency [EPA]
National Institutes of Environmental Health Sciences [NIEHS]
National Toxicology Program [NTP]
U.S. Food and Drug Administration [FDA]
Estrogen receptor (ER), a nuclear hormone receptor, plays an important role in development, metabolic homeostasis and reproduction. Two subtypes of ER, ER-alpha and ER-beta, have similar expression patterns with some uniqueness in both types. Endocrine disrupting chemicals (EDCs) and their interactions with steroid hormone receptors like ER causes disruption of normal endocrine function. To identify the compounds that activate ER signaling, an ER beta-UAS-bla GripTite cell line (Life Technologies, Madison, WI, USA) containing a beta-lactamase reporter gene under the control of an UAS response element was used to screen Tox21 10K compound library. The cytotoxicity of the Tox21 compound library against the ER-beta-bla cell line was tested in parallel by measuring the cell viability using CellTiter-Glo assay in the same wells.
Tox21 Assay Protocol Summary:
ER-beta-UAS-bla HEK293T cells were dispensed at 2,000 cells/5 uL of assay medium containing 2% charcoal stripped FBS per well into black wall/clear-bottom 1536-well plates using a Multidrop Combi (ThermoFisher Scientific, Waltham, MA) dispenser. After the assay plates were incubated at a 37C and 5% CO2 for 6 hr, 23 nL of compounds dissolved in DMSO, positive controls or DMSO only was transferred to the assay plate by a Pintool station (Kalypsys, San Diego, CA). The plates were incubated at 37C and 5% CO2 for 16 hr. Then 1 uL of LiveBLAzerTM B/G FRET substrate was added using a BioRAPTR FRD (Flying Reagent Dispenser, Aurora Discovery, San Diego, CA) and then the plates were incubated at room temperature for 2 hours, and fluorescence intensity was measured by an Envision plate reader (PerkinElmer, Shelton, CT). For cell viability readout that measures cytotoxicity, 4 uL/well of CellTiter-Glo reagent was added into the assay plates using a FRD. After 30 min incubation at room temperature, the luminescence intensity in the plates was measured using a ViewLux (PerkinElmer) plate reader.
In the case of CC(C(=O)O)c1ccc(-c2ccccc2)c(F)c1 (stereo not given), the Potency is reported as “inactive”.
With Oc1ccc(O)c2c(O)cccc12 the Potency was “inactive”.
In the case of CCCCCCCCCCCCCCCCCBr, the activity change, negative = cytotoxicity is reported as -0.948% [at 19 µM] (inactive).
For CCN(CC)C(C)=O, the Potency was “inactive”.
In the case of CCOc1cc(OCC)c(C(=O)CCC(=O)O)cc1OCC, the Potency is reported as “inactive”.
In the case of CC(=O)N(CC(=O)N(C)C)c1ccccc1, the Potency is reported as “inactive”.
For Cc1cc(C)c(S(=O)(=O)O)cc1N=Nc1cc(S(=O)(=O)O)c2ccccc2c1O, the Potency was “inactive”.
In the case of CC(=O)Nc1ccc(/C=N/NC(N)=S)cc1, the Potency is reported as “inactive”.
In the case of Cc1cc(O)ccc1N, the Potency is reported as 48.8 µM (active).
In the case of c1ccc(CNCc2ccccc2)cc1, the Potency is reported as “inactive”.
With CN1CCN(C2=Nc3cc(Cl)ccc3Nc3ccccc32)CC1 the Potency was 29.8 µM (active).
With CC1=CC(=O)/C(=C(/C)O)C(=O)O1 the Potency was “inactive”.
With CCN(CC)C(C)CN1c2ccccc2Sc2ccccc21 (stereo not given) the Potency was “inactive”.
In the case of CC(C)(C)C1CCCCC1O (stereo not given), the Potency is reported as “inactive”.
With O=C1[C@H](CC[C@H](O)c2ccc(F)cc2)[C@@H](c2ccc(O)cc2)N1c1ccc(F)cc1 the Potency was “inactive”.
For CC(O)C1CCCCC1 (stereo not given), the Potency was “inactive”.
For COc1cc(C(C)(C)C)c(O)c(C(C)(C)C)c1, the Potency was “inactive”.
For ClC(Cl)(Cl)c1ccc(C(Cl)(Cl)Cl)cc1, the Potency was “inactive”.
For Oc1ccc(C(O)CNCCCCCCNCC(O)c2ccc(O)c(O)c2)cc1O (stereo not given), the Potency was “inactive”.
For NCCCN(CCO)CCO, the Potency was “inactive”.
For N[C@H]1C(O)O[C@H](CO)[C@H](O)[C@@H]1O (stereo not given in full), the Potency was “inactive”.
With CC(=O)[C@@]1(O)CC[C@H]2[C@@H]3C[C@H](C)C4=CC(=O)CC[C@]4(C)[C@H]3CC[C@@]21C the Potency was “inactive”.
With CCCCCOC(=O)c1ccc(O)cc1 the Potency was 55.1 µM (active).
In the case of CC(CN)CCCN (stereo not given), the Potency is reported as “inactive”.
For Cc1cccc(C(C)(C)C)c1O, the Potency was “inactive”.
For CCCOc1ccc2nc(NC(=O)OC)[nH]c2c1, the Potency was “inactive”.
For O=C(O)c1cccc(N(Cc2cccnc2)c2ccc(OC(F)F)c(OC(F)F)c2)c1, the Potency was 48.6 µM (active).
In the case of O=C1CCCCCO1, the Potency is reported as “inactive”.
In the case of O=CNc1ccccc1, the Potency is reported as “inactive”.
In the case of CC1CCc2cc(F)cc3c(=O)c(C(=O)O)cn1c23 (stereo not given), the Potency is reported as “inactive”.
For Nc1nc(N)c(-c2ccccc2)s1, the Potency was “inactive”.
In the case of Cc1ccc(C(=O)C(C)CN2CCCCC2)cc1 (stereo not given), the Potency is reported as “inactive”.
For N#CCCNCCC#N, the Potency was “inactive”.
With CC(C)CCCCCCOC(=O)c1ccc(C(=O)OCCCCCCC(C)C)c(C(=O)OCCCCCCC(C)C)c1 the Potency was “inactive”.
In the case of CC(=O)O[C@H]1C[C@@H]2CC[C@@H]3[C@H](CC[C@@]4(C)[C@H]3C[C@H]([N+]3(C)CCCCC3)[C@@H]4OC(C)=O)[C@@]2(C)C[C@@H]1N1CCCCC1, the Potency is reported as “inactive”.
For CCCCOC(=O)c1ccccc1C(=O)OCC(CC)CCCC (stereo not given), the Potency was “inactive”.
For CCCCCCCCCC=O, the Potency was “inactive”.
For C=CC(=O)OCCOC(=O)CCC(=O)O, the Potency was “inactive”.
With NC(N)=NN=C(/C=C/c1ccc([N+](=O)[O-])o1)/C=C/c1ccc([N+](=O)[O-])o1 the Potency was 10.6 µM (active).
In the case of O=C(Nc1ccccc1)OCC(CN1CCCCC1)OC(=O)Nc1ccccc1 (stereo not given), the Potency is reported as 26.6 µM (active).

From PubChem BioAssay (Tox21)
Potency is the fitted concentration of half-maximal effect.
